Experimental data from PubChem BioAssay AID1259310 (The Scripps Research Institute Molecular Screening Center, 2017).
Values joined by “and” are separate entries in the source; they are usually repeats but may differ in a detail not shown here. Equal entries are not always repeated. About 850 (0.13%) of roughly 650,000 compounds were called active. Rule as the data show it: active = normalized activity above about 1.9%; inactive = the rest. The list comes from a sample in which actives are over-represented; it also holds similar structures and randomly drawn compounds.

molecular target: F-box/WD repeat-containing protein 7 (Homo sapiens) (UniProt Q969H0); assay: FBW7 E3 ligase activators, primary screen, biochemical, AlphaScreen, human (AID 1259310); conditions: AlphaScreen FBW7–phospho-cyclin E peptide binding, activator screen; at 26.1 µM; active compounds read high;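 also: purified mutant Fbw7 with reduced substrate affinity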
Sequence (Q969H0 whole entry, looked up): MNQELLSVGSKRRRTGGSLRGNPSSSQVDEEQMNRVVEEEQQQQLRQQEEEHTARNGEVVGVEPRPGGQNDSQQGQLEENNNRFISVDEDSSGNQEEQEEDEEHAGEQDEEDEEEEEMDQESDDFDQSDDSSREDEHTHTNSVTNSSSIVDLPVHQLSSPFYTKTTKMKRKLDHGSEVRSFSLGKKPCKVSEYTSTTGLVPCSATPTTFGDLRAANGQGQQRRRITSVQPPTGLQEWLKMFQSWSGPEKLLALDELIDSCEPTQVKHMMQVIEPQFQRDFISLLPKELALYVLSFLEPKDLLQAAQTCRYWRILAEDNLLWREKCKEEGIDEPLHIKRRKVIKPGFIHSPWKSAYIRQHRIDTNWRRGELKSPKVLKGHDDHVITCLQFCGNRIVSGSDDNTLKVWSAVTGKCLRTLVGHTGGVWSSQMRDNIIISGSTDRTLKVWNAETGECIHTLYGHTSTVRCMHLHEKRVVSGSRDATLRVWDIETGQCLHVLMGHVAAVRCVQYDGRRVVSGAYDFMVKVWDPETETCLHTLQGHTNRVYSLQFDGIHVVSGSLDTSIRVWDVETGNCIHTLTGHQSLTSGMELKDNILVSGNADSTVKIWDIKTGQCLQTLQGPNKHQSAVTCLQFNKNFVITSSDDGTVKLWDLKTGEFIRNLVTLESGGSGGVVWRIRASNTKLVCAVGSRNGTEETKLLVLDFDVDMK

| SMILES | normalized activity (activation) |
| --- | --- |
| COc1ccc(C2CC(c3cccs3)=NN2c2ccccc2)cc1 (centres undefined) | 8.78% (active) |
| CC1CC(C)CN(CCS(=O)(=O)c2ccc(Oc3ccc(S(=O)(=O)CCN4CC(C)CC(C)C4)cc3)cc2)C1 (centres undefined) | -0.1% (inactive) |
| COc1cccc(-c2nc(C3CCCN(C(=O)CC(C)CC(=O)O)C3)n3ccccc23)c1 (centres undefined) | 0.94% (inactive) |
| CC(=O)Nc1ccc(C(=O)NNC(=O)C(C)Oc2ccc(Cl)cc2Cl)cc1 (centres undefined) | -1.25% (inactive) |
| CCCCNc1ncc2c(n1)c(=O)c(C#N)c1[nH]c3ccccc3c(=O)n12 | 2.15% (active) |
| COCC(C)NC(=O)c1ccccc1I (centres undefined) | 0.14% (inactive) |
| CC(C)N(Cc1ccccc1)C(=O)c1cc2c(=O)n3ccccc3nc2n1C | 0.69% (inactive) |
| Cc1ccc(C(C)C)c(OCC(=O)Oc2ccc3c(c2)oc(=O)c2ccccc23)c1 | -0.05% (inactive) |
| O=C(NCc1nnc2n1CCN(Cc1c(F)cccc1Cl)CC2)c1ccccc1 | -0.02% (inactive) |
| Cc1sc2ncn3c(SCC(=O)N4CCc5ccccc54)nnc3c2c1C | -0.09% (inactive) |
| COc1ccc(N2CCN(C(CNC(=O)C(C)C)c3ccco3)CC2)cc1 (centres undefined) | 0% (inactive) |
| COC(=O)CNC(=O)CNS(=O)(=O)c1ccccc1[N+](=O)[O-] | 0.14% (inactive) |
| COc1ccc(S(=O)(=O)NCC(=O)Nc2cccc(Br)c2)cc1OC | -0.15% (inactive) |
| COc1ccc(NC(=O)c2sc3nc(-c4cccc([N+](=O)[O-])c4)cn3c2C)cc1 | -0.14% (inactive) |
| CCN(Cc1ccccc1)C(=O)c1cc2c(=O)n3cccc(C)c3nc2n1C | 3.93% (active) |
| COc1ccc(-c2cc(NCCOc3ccccc3)nc(N)n2)cc1 | 0.12% (inactive) |
| CCOC(=O)C1=C(C)N=c2s/c(=C\c3ccc(OCc4ccc([N+](=O)[O-])cc4)c(OC)c3)c(=O)n2C1c1ccc2c(c1)OCO2 (centres undefined) | 0.04% (inactive) |
| CN(C)CCN(C)c1nc(C2COc3ccc(C(N)=O)cc3C2)nc2ccc(-c3cn[nH]c3)cc12 (centres undefined) | 1.23% (inactive) |
| Cc1cccc(C)c1NC(=O)C(=O)NCCCO | 0.01% (inactive) |
| NC(=O)c1ccccc1NC(=S)NC(=O)/C=C/c1cccc([N+](=O)[O-])c1 | 0.01% (inactive) |
| Cc1c(C(=O)N2CCCC2)oc2c1-c1nn(CC(=O)N3CCCC3)cc1CC2 | 8.41% (active) |
| CSc1ncc(C(=O)Nc2ccc3c(c2)OCCO3)c(C)n1 | 0.15% (inactive) |
| COc1cccc(C(=O)N2CCN(C(=O)c3cccc(OC)c3)CC2)c1 | 0% (inactive) |

| SMILES | normalized activity (activation) |
| --- | --- |
| CCOC(=O)CC(C(C)C)N(Cc1ccc(F)cc1)C(=S)Nc1cccc(C)c1 (centres undefined) | 0.07% (inactive) |
| CC[N+](C)(CC)CCNC(=O)c1c(O)c2ccccc2[nH]c1=O | 0.07% (inactive) |
| CC(C)CNC(=O)c1ccccc1I | 1.93% (active) |
| CN(C)CCCNc1ncc2c(n1)c(=O)c(C#N)c1[nH]c3ccccc3c(=O)n12 | -0.01% (inactive) |
| Cc1ccccc1Nc1nc(-c2c(C)nc3ncccn23)cs1 | 0.01% (inactive) |
| Cc1cccc2sc(NC(=O)c3ccc(S(=O)(=O)N4CC(C)CC(C)C4)cc3)nc12 (centres undefined) | 0.22% (inactive) |
| CCOc1ccc2nc(N3CCC(NCCc4nc(C)c5c(n4)CCC5)CC3)nc(C)c2c1 | 0.33% (inactive) |
| COc1ccc(OC)c(NS(=O)(=O)c2ccc(NC(=O)COc3ccccc3)cc2)c1 | -0.06% (inactive) |
| CCn1c(N2CCC(C(=O)NC3CCCCC3)CC2)nc2ccccc21 | 0.16% (inactive) |
| CCCc1nn(CC(=O)N(C)C)c(=O)c2cc3ccsc3n12 | 3.43% (active) |
| Cc1cc(S(=O)(=O)Nc2ccc(Br)cc2)c(C)c(S(=O)(=O)c2ccc(Cl)cc2)c1 | 0.11% (inactive) |
| Cc1ncn(-c2ccc(Nc3cc(-c4nocc4-c4ccccn4)ccn3)cc2)n1 | 2.76% (active) |
| COc1cc(CNc2nccn3c(-c4ccc(F)cc4)cnc23)cc(OC)c1OC | 1.85% (active) |
| O=C(c1nc2ccccc2s1)N1CCN(c2nc3ccccc3s2)CC1 | 0.01% (inactive) |
| CCOC(=O)/C(C#N)=C/c1cc(C)n(-c2ccc(C(=O)OCC)cc2)c1C | -0.1% (inactive) and -0.13% (inactive) |
| Cc1ccc(-c2nnc3ccc(SCC(N)=O)nn23)cc1 | 0.47% (inactive) |
| CC(=O)c1ccc(N2C(=O)C3C(C2=O)C2(C)c4ccccc4C3(C)c3ccccc32)cc1 (centres undefined) | -0.19% (inactive) |
| CC1(C)N=C(SCC(=O)Nc2ccc(Br)cc2)C(c2ccccc2)=N1 | 2.4% (active) |
| CCC(c1nnnn1CCC(C)C)N1CCN(c2ccccc2)CC1 (centres undefined) | 0.24% (inactive) |
| Cc1ccc(-c2csc(/C(C#N)=C/c3ccccc3[N+](=O)[O-])n2)cc1 | -0.09% (inactive) |
| O=C(CC(=O)c1ccccc1O)c1ccccc1 | 0.25% (inactive) |
| Fc1ccc(Nc2nc(NCC3CCCO3)c3ccccc3n2)cc1 (centres undefined) | -0.11% (inactive) |
| C=CCOC(=O)C1=C(C)Nc2c(c(=O)n(C)c(=O)n2C)C1c1ccc2c(c1)OCO2 (centres undefined) | 0.09% (inactive) |

| SMILES | normalized activity (activation) |
| --- | --- |
| COC(=O)CSC1=C(C#N)C(c2ccccc2Cl)C(C(=O)Nc2ccccc2OC)=C(C)N1 (centres undefined) | -0.06% (inactive) |
| COc1nc(N=C(N)N)nc2c(C)cccc12 | -0.06% (inactive) |
| Cc1c(C(=O)N2CCCC2)sc2ncn(CC(=O)N3CCCC3)c(=O)c12 | 0.33% (inactive) |
| CNc1cc(-c2ccnc(Nc3ccc(-n4cnc(C)n4)cc3)c2)no1 | 0.51% (inactive) |
| COc1cc(OC)c(C2Nc3cccc4cccc(c34)N2)cc1OC | 1.96% (active) |
| CCC(C)(C)C(=O)Nc1ccc(S(N)(=O)=O)cc1 | -0.09% (inactive) |
| CCOc1ccc(C(=O)Nc2ccccc2I)cc1[N+](=O)[O-] | -0.08% (inactive) |
| O=C(NCCc1cccnc1)c1ccc2c(c1)CC(c1nc3ccc(-c4cn[nH]c4)cc3c(=O)[nH]1)CO2 (centres undefined) | 3.03% (active) |
| NC(=O)CN(c1ccccc1)S(=O)(=O)c1ccccc1[N+](=O)[O-] | -0.14% (inactive) |
| CCCCOC(=O)C1=C(C)N(C)C(=O)NC1c1cc(Cl)c(O)c(OC)c1 (centres undefined) | -0.11% (inactive) |
| CC(C)NCCOCCOc1cccc(Br)c1 | 0.35% (inactive) |
| CC1CCCN(S(=O)(=O)c2cccc3cccnc23)C1 (centres undefined) | -0.09% (inactive) |
| Cc1cccc(NC(=O)c2ccccc2Nc2ccc(S(=O)(=O)C(F)(F)F)cc2[N+](=O)[O-])c1 | 0.06% (inactive) |
| Nc1nnc(-c2ccc(Cn3c(-c4cncs4)nc4ccccc43)cc2)s1 | 0.1% (inactive) |
| Cc1ccc2nc(NC(=O)c3cc(-c4ccc(Cl)s4)nc4ccccc34)sc2c1 | -0.02% (inactive) |
| CCOc1ccc2c(=O)c(Oc3ccccc3)c(C(F)(F)F)oc2c1C | 0.9% (inactive) |
| CN(C)c1ccc(C(c2nnnn2C(C)(C)C)N2CCN(Cc3ccccc3)CC2)cc1 (centres undefined) | 1.85% (active) |
| Cc1cc(C(=O)NCc2nnc3n2CCN(Cc2ccccc2)CC3)c(C)o1 | -0.06% (inactive) |
| O=C(Nc1ccc(I)cc1)OCCCc1ccccc1 | 0.21% (inactive) |
| COc1ccccc1NC(=O)c1c(C)nc(SCC(=O)c2ccccc2)c(C#N)c1-c1ccc(C)o1 | -0.03% (inactive) |
| O=C(COc1ccc(Cl)cc1)NNC(=O)C(Cc1ccccc1)N1C(=O)c2ccccc2C1=O (centres undefined) | 0.06% (inactive) |
| CC(C)NCC(=O)N(c1ccccc1)N1CCOCC1 | 0.19% (inactive) |
| CCOC(=O)C1=C(C)NC(=S)NC1c1cc(OC)ccc1O (centres undefined) | 0.11% (inactive) |

| SMILES | normalized activity (activation) |
| --- | --- |
| CC1=C(C#N)C(=O)N(CCCO)C(=O)/C1=C\c1ccc(-c2ccc(Cl)cc2)o1 | -0.06% (inactive) |
| Cc1cc(C(=O)N2CCC(c3[nH]ncc3-c3ccncc3)CC2)c(C)[nH]1 | 0.63% (inactive) |
| CCCCOc1ccc(/C=C/c2nc3ccccc3c(=O)n2-c2ccc(C)c(C)c2)cc1 | -0.23% (inactive) |
| Cc1cccc(OCCC(=O)NNC(=O)Cc2cccn2C)c1 | -0.11% (inactive) |
| O=C(CSC1=NS(=O)(=O)c2ccccc21)Nc1ccc(Br)cc1 | -0.05% (inactive) |
| COCCOC(=O)C1=C(C)NC2=C(C(=O)CC(c3ccccc3)C2)C1c1cc(OC)ccc1OC (centres undefined) | 0.27% (inactive) |
| Nc1ccnc2cc(-c3ccccc3)nn12 | -0.02% (inactive) |
| O=C(CSc1ncc(-c2ccccc2)[nH]1)Nc1ccc(Br)cc1 | -0.02% (inactive) |
| COCCn1nnnc1C(c1cc2cc(C)c(C)cc2[nH]c1=O)N1CCCCC1 (centres undefined) | -0.02% (inactive) |
| CCSCCOC(=O)C1=C(C)NC2=C(C(=O)CC(c3ccccc3)C2)C1c1ccc(OC)cc1OC (centres undefined) | 2.28% (active) |
| N#Cc1c2c(c(-n3ccnc3)n3c1nc1ccccc13)CCC2 | 0.17% (inactive) |
| COCCNC(=O)/C(C#N)=C/c1ccc(N2CCOCC2)cc1 | 0.46% (inactive) |
| COC(=O)COc1ccc(S(=O)(=O)N2CCN(c3cc(Cl)ccc3C)CC2)cc1 | -0.32% (inactive) |
| CN(C)c1cccc(Nc2cccc(C(=O)NC3CC3)n2)c1 | -0.12% (inactive) |
| CCSC1=NSC2=NC(=O)/C(=C\c3ccc(OC)cc3)C(=N)N12 | 0.04% (inactive) |
| CN(C)CCNC(=O)c1ccc(-c2cnc3c(NCc4ccc(F)cc4)nccn23)cc1 | -0.01% (inactive) |
| Cc1noc(C)c1-c1nc(N)c2ncn(-c3ccccc3)c2n1 | -0.05% (inactive) |
| Cc1ccccc1CNC(=O)c1ccccc1I | 0.92% (inactive) |
| COC(=O)c1c(OCc2ccncc2)cc(=O)n2c1CCN(CCCSC)CC2 | 0% (inactive) |
| CN1CCN(c2nc3c(c(=O)n(C)c(=O)n3C)n2CC(=O)c2ccc(Br)cc2)CC1 | 0.05% (inactive) |
